Hits are enriched below; roughly 3.8% of the tested compounds scored in any of these assays.
ADAM10 inh: human ADAM10 inhibitors, primary screen, biochemical, QFRET, HTS. Disintegrin and metalloproteinase domain-containing protein 10 (Homo sapiens), O14672. recombinant ADAM10, EDANS/DABCYL FRET peptide cleavage, 3 h. 370,000 tested, 0.62% active. AID 720582, 2013. inhibition, % at 7 µM;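 active means inhibition above a per-campaign cutoff equal to the mean of compounds falling between control-based bounds plus 3 SD, cut at about 20% in these data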;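 further: 0% = DMSO wells while the 100% control is not disclosed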
Target sequence (O14672 214-748 limits assumed): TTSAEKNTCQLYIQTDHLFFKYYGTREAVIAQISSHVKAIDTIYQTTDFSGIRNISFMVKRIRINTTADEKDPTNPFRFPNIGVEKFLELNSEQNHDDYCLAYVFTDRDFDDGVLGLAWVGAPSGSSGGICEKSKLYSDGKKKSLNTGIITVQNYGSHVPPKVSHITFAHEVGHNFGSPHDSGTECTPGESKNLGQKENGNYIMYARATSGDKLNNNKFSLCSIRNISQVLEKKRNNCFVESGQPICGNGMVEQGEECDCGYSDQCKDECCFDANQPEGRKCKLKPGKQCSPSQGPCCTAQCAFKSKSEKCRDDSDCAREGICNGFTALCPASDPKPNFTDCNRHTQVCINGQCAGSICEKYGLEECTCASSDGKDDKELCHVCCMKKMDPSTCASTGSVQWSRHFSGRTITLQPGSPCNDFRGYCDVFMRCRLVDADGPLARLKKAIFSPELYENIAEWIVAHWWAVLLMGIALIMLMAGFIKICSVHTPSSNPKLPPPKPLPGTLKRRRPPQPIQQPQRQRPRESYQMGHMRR
FGF22 binding: binders of human FGF22 protein, primary screen, FGF22 synaptogenesis inhibitor project, biophysical, thermal shift, single point | AID 651658, 2012 | Fibroblast growth factor 22 (Homo sapiens), Q9HCT0 | 340,000 tested, 1.5% active | recombinant FGF22 thermal shift, SYPRO orange fluorescence; percent of sucrose octasulfate shift, DMSO zero | activity (Tm shift, normalised), % at 9.99 µM;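 active means mean Tm shift, scaled 0 neutral to 100 positive control, at about 1.3% or above, every replicate too, limit read from the data; inconclusive means no clear call, values can overlap the other calls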
proKLK7 act: proKLK7 zymogen activators, primary screen, biochemical, fluorescence intensity; purified proKLK7, EDANS-DABCYL substrate fluorescence; 100% is mature enzyme control, 0% vehicle; Kallikrein-7 (Homo sapiens), P49862; activation, % at 7 µM; 370,000 tested, 0.9% active;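 active means activation above the mean of all tested compounds plus 3 SD, computed per campaign excluding outliers beyond control limits, cut at about 13% in these data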
ADAM17 inh: ADAM17 inhibitors, primary screen, biochemical, QFRET; Disintegrin and metalloproteinase domain-containing protein 17 (Homo sapiens), P78536; recombinant ADAM17, EDANS/DABCYL FRET peptide cleavage; inhibition, % at 6.95 µM; 370,000 tested, 0.83% active; AID 720648, 2013;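 active means inhibition above the mean of compounds lying between control limits plus 3 SD, set per campaign, cut at about 8.5% in these data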;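 further: 0% = DMSO-only wells as the low control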
rRNA inh HTS: reduced GFP signal of wild-type E. coli, primary screen, bacterial rRNA inhibitor project, GFP/RFP fluorescence, OD600, single point; E. coli WT GFP vs humanized-ribosome RFP mutants, 24 h; active compounds read low; DMSO median 0, no signal -100; GFP signal change (wild-type ribosome), % (no concentration beside the values); 350,000 tested, 1.6% active; AID 720706, 2013;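 active means significant combined selectivity score with lowered wild-type GFP, culture density cut under 30%, mutant RFP and density less affected; inactive means any of these conditions unmet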
HepG2 cytotox: cytotoxicity in HepG2 cells, dose response, cytotoxicity control, cell-based, CellTiter-Glo luminescence, cherry-pick, set 4; HepG2 viability, ATP luminescence, 72 h; 30 tested, under 10 active; activity change, negative = cytotoxicity, unspecified at 26 µM; shares compounds with rRNA inh HTS;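 active means compounds whose fitted half-maximal signal-loss concentration is at most twice their highest valid dose; inconclusive means flat curve with 30 to 70% signal loss, or poor fit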
AID977621: growth inhibition of wild-type GFP E. coli, dose response, H69 mutant RFP, cherry-pick | E. coli wild-type GFP strain growth, fluorescence, 24 h | AID 977621, 2014 | activity change, negative = inhibition at 50 µM | 1,900 tested, under 10 active | shares compounds with rRNA inh HTS;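 active means Wild-type ribosome reporter drop at least double the humanized mutant ribosome reporter drop, growth loss under a set limit; inconclusive means no clear call, values can overlap the other calls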;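 further: wild-type GFP and H69 mutant RFP strains grown together 50/50 in each well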
AID977628: E. coli growth inhibition, wild-type GFP versus h24 humanized RFP strain, dose response, h24 mutant RFP vs wild-type GFP, cherry-pick. activity change, negative = inhibition at 50 µM. 1,900 tested, under 10 active. E. coli WT GFP strain growth, fluorescence, 24 h. shares compounds with rRNA inh HTS;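 active means compound lowering the normal-ribosome reporter at least twice as much as the humanized-ribosome reporter, growth loss under a set limit; inconclusive means no clear call, values can overlap the other calls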;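 further: wild-type GFP and h24 humanized RFP strains co-cultured 1 to 1 per well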
* marks the source's active call; other numbers are inactive results; ? = inconclusive; · = no result shown.

SMILES	ADAM10 inh	FGF22 binding	proKLK7 act	ADAM17 inh	rRNA inh HTS	AID977621	AID977628	others
Clc1cccc(-c2nc(NCCCN3CCOCC3)c3ccccc3n2)c1	5	1	1	4	-60	·	·
O=C(Nc1ccc(Cl)c(Cl)c1)N[C@@H]1CC[C@@H](CCn2cc(C3CCCCC3)nn2)O[C@H]1CO	·	0	·	·	-42*	?	?
CC(=O)c1ccccc1OCCOCCOCCOc1ccccc1C(C)=O	-9	0	0	-7	-22*	-5.6	?
CC(C)NC(=O)N[C@@H]1C=C[C@H](CC(=O)NCCN2CCCC2)O[C@@H]1CO	·	0	·	·	-1	·	·
Cc1ccc(NCCC(=O)c2cccs2)cc1Cl	6	·	0	-3	·	·	·
Cc1ccc2sc(N(CCCN(C)C)C(=O)c3ccc(S(=O)(=O)N4CCc5ccccc5C4)cc3)nc2c1C	6	-1	-1	0	-29*	-1.3	-1.3
CN(C)S(=O)(=O)c1ccc(Cl)c(C(=O)OCC(=O)NC(=O)c2cccn2C)c1	9	0	1	2	-21*	-11	-14
COc1ccc(OC)c(N(CC(=O)Nc2ccccc2F)S(=O)(=O)c2ccccc2)c1	1	0	0	-1	-24*	-11	·
O=C(Cn1c(C(=O)NCc2ccco2)cc2sccc21)c1ccccc1	·	0	·	·	-23*	-21	?
CCCOC(=O)c1ccc(NC(=O)c2nc3nc(C)cc(C)n3n2)cc1	1	0	0	0	-23*	1.3	-7.8
Cc1cccc(-c2ccc([C@H]3[C@H]4CN(S(=O)(=O)c5ccccc5C)CCCCN4[C@H]3CO)cc2)c1	·	0	·	·	3	-2.8	?
O=C(COC(=O)C1CC2C=CC1C2)NCCc1ccccc1 (centres undefined)	6	0	0	-6	-21*	-20	-8.4
CN[C@H]1C[C@H]2c3[nH]c4cccc(-c5cccc(C)c5)c4c3CCN2C(=O)[C@H]1[C@H](C)O	-179	·	-4	-59	·	·	·
Cc1noc(C)c1S(=O)(=O)Nc1ccc2c(c1)C(=O)N([C@H](C)CO)C[C@@H](C)[C@@H](CN(C)C(=O)c1ccccc1)OCCCC[C@H](C)O2	·	·	·	·	1	·	·
CN1C(=O)c2cc(NC(=O)c3ccccc3)ccc2OC[C@@H]2O[C@H](CC(=O)NC3CCCC3)CC[C@H]21	·	0	·	·	0	·	·
COC(=O)C1=C(C)NC(C)=C(C(=O)OC)C1c1ccco1	-21	0	0	-12	13	·	·
CO[C@@H]1CN(C)C(=O)c2cc(NC(=O)C3CCC3)ccc2OC[C@@H](C)N(Cc2ccncc2)C[C@@H]1C	·	-1	·	·	-3	·	·
CC(=O)c1ccc(-c2cccc([C@H]3[C@@H]4C=CC[C@@H](C)[C@@H]4C(=O)N3Cc3ccccc3)c2)cc1	-4	0	0	-2	-19*	-0.09	-8.4
Cc1ccc(OCC(=O)N(C)CC(=O)Nc2ccc(F)cc2)c([N+](=O)[O-])n1	0	0	-1	2	9	·	·
CS(=O)(=O)N1CC2CCCN2c2cc(C(F)(F)F)ccc21 (centres undefined)	5	0	0	-1	-33	·	·
C(=C(c1ccccc1)c1ccccc1)c1ccccn1	-3	0	0	-3	-39*	-1.8	·
Cc1cc(C)c(NC(=O)COC(=O)CSc2ccc(Br)cc2C)c(C)c1	-8	·	0	3	·	·	·
CS(=O)(=O)N1CC2CCCN2c2ccc(C(F)(F)F)cc21 (centres undefined)	4	0	-1	1	-33*	-1.4	-2.8
O=C(NCc1ccccc1)C1C(=O)Nc2ccccc2C(=O)N1c1ccc2c(c1)OCCO2 (centres undefined)	-20	0	0	-6	-17*	3.7	-3.8
COCc1cc(C)nc(SCC[N+](C)(C)CC(=O)Nc2ccccc2)c1C#N	4	41	0	-3	4	·	·
SMILES	ADAM10 inh	FGF22 binding	proKLK7 act	ADAM17 inh	rRNA inh HTS	AID977621	AID977628	others
O=C(c1ccc(F)cc1)N1CC(=O)N2[C@H](CO)[C@H](c3ccc(C#CCC4CCCC4)cc3)[C@H]2C1	·	-1	·	·	0	·	·
COc1cccc(C#Cc2ccc([C@H]3[C@@H](CO)N4C(=O)CN(S(=O)(=O)c5ccccc5C)C[C@@H]34)cc2)c1	·	0	·	·	7	·	·
O=C(C[C@@H]1C=C[C@H](NS(=O)(=O)c2ccccc2)[C@H](CO)O1)N1CCc2ccccc2C1	·	0	·	·	-2	·	·
O=S(=O)(NCc1ccc2c(c1)OCO2)c1ccc2c(c1)oc1ccccc12	6	0	0	2	-19*	-17	·
COc1ccc(Cc2c(-c3cccc(Cl)c3)nc3ccc(Cl)cn23)c(C)c1	-6	0	-1	-3	-19*	?	-10
CNC[C@H]1Oc2cc(C#CCN(C)C)ccc2S(=O)(=O)N([C@H](C)CO)C[C@H]1C	·	0	·	·	0	·	·
O=C(C[C@@H]1CC[C@H](NC(=O)C2CCOCC2)[C@@H](CO)O1)NCc1ccncc1	·	·	·	·	4	·	·
COc1ccc2c3c([nH]c2c1)[C@H](CO)N(Cc1cc(F)ccc1F)CC31CCN(C)CC1	·	·	·	·	0	·	·
COc1cc(NC(=O)COC(=O)CC(C)(C)C)c(C)cc1[N+](=O)[O-]	3	0	0	1	-22*	?	·
COc1ccc2[nH]c3c(=O)n(CCCCC(=O)NCCC(C)C)c(=S)[nH]c3c2c1	-31	0	0	-9	-25*	·	·	HepG2 cytotox=11
CCN(CC)c1ccc(-n2c(C)c(C(C)=O)c(C(C)=O)c2C)cc1	8	·	-1	1	·	·	·
O=[N+]([O-])c1ccc2c(c1)S(=O)c1ccccc1-2 (centres undefined)	5	0	0	-3	-23*	-25	-14
COc1ccc(OC)c(NC(=O)COC(=O)CCNc2ccccc2OC)c1	-13	-1	0	-5	-20*	5.9	-1.8
Cc1nc(C)c(C(=O)Nc2cccc(F)c2)s1	0	0	1	2	10	·	·

Compound activity: PubChem BioAssay, several laboratories
